Test results from paper PMC7862700, “An all-to-all approach to the identification of sequence-specific readers for epigenetic DNA modifications on cytosine”.

Tests used:
Assay in all cases: DAPPL (digital affinity profiling via proximity ligation, sequencing); 10 mM Tris-HCl pH 7.5, 50 mM NaCl, 1 mM DTT, 4% glycerol, room temperature, 30 min; GST-TFs on glutathione beads, 16-mer random dsDNA library, 0.1% formaldehyde crosslink after washing; high values mean tight binding
Conditions in all cases: protein: recombinant; tags: N-terminal GST; dsDNA, one strand shown
ERF = target: T1, ERF (Homo sapiens, UniProt P50548 1-548)
T1 sequence: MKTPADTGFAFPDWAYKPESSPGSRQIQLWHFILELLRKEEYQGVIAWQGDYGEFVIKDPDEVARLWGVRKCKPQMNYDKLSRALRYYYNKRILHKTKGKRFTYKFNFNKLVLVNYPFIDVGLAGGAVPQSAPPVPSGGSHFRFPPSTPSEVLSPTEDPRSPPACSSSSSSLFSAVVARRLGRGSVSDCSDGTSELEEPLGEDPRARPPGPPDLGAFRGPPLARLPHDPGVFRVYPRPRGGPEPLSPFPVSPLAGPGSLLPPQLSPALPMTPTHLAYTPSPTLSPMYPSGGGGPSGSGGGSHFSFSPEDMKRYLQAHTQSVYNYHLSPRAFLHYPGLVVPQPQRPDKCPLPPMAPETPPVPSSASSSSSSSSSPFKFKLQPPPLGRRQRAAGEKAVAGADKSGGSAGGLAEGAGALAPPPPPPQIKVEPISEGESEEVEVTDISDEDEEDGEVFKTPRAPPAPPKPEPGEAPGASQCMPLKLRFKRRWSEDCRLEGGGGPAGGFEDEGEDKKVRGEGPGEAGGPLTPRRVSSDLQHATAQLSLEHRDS
Method in brief: (§1)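 Pools were built from human transcription factors expressed in yeast as GST fusions, captured on glutathione beads and DNA-barcoded, along with a tag-only sample. Incubation with 200 nmole of a 16-mer random double-stranded DNA library lasted 30 min at room temperature in Tris/NaCl/DTT/glycerol buffer, and was followed by washing, 0.1% formaldehyde crosslinking, proximity ligation, PCR amplification and Illumina NextSeq500 sequencing. Binding signal is the quotient of each hexamer's read frequency for a factor and its frequency for the tag-only sample.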

ETV3L = target: T2, ETV3L (Homo sapiens, UniProt Q6ZN32 1-361)
T2 sequence: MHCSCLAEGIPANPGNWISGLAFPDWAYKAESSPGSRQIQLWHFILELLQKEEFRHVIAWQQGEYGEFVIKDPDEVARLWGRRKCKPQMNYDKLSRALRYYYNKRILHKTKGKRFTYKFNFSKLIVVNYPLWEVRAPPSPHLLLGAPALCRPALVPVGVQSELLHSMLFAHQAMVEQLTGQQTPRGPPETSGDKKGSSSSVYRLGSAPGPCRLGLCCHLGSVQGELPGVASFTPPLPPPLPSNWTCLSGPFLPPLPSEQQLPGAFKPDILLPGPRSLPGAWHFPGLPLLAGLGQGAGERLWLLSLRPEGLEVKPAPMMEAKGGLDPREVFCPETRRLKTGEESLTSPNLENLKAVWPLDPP
Method in brief: as §1

ETS2 = target: T3, ETS2 (Homo sapiens, UniProt P15036 1-469)
T3 sequence: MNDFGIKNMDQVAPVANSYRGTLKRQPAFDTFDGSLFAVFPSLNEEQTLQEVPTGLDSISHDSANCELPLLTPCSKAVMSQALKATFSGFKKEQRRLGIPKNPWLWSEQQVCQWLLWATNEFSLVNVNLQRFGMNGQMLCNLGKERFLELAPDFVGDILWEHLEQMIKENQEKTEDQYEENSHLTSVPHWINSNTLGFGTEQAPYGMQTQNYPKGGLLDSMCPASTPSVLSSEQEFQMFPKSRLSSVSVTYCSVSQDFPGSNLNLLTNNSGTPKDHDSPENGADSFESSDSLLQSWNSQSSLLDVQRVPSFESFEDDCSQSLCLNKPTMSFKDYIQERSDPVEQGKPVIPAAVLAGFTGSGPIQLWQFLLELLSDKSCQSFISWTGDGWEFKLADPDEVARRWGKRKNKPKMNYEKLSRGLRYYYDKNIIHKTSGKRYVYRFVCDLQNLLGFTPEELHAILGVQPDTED
Method in brief: as §1

SPDEF = target: T4, SPDEF (Homo sapiens, UniProt O95238 1-335)
T4 sequence: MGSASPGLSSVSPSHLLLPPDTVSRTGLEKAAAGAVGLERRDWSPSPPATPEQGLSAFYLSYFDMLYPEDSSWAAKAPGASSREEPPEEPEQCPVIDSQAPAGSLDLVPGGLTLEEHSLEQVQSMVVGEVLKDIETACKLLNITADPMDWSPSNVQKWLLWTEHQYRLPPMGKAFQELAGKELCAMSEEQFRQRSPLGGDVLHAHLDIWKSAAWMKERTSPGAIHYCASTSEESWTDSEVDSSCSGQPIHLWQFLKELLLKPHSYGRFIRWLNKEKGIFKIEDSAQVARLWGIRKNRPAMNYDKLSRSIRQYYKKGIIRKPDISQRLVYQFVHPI
Method in brief: as §1

ETV7 = target: T5, ETV7 (Homo sapiens, UniProt Q9Y603 1-341)
T5 sequence: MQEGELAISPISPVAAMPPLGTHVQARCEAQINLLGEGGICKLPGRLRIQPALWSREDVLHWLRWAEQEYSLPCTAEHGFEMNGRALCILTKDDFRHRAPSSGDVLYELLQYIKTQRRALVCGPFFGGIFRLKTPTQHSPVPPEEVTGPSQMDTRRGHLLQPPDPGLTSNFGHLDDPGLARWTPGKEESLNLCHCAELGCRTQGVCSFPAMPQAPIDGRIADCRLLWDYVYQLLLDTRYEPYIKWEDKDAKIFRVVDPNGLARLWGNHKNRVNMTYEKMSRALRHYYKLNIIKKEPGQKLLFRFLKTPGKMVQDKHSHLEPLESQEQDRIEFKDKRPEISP
Method in brief: as §1

ELF5 = target: T6, ELF5 (Homo sapiens, UniProt Q9UKW6-2 1-255)
T6 sequence: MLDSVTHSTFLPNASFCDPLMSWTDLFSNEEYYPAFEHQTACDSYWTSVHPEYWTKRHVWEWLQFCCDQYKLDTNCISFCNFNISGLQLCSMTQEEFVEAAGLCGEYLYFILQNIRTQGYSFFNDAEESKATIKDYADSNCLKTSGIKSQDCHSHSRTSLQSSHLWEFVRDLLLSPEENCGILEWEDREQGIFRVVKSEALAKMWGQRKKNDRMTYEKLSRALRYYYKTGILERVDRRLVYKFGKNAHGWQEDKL
Method in brief: as §1

ETV3 = target: T7, ETV3 (Homo sapiens, UniProt P41162-2 1-143)
T7 sequence: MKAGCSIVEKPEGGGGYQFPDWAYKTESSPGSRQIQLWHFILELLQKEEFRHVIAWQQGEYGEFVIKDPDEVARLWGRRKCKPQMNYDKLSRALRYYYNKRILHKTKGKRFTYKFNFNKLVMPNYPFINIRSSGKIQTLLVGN
Method in brief: as §1

ETV6 = ETV6 (Homo sapiens, UniProt P41212 1-452)
Sequence of ETV6 (P41212 whole entry): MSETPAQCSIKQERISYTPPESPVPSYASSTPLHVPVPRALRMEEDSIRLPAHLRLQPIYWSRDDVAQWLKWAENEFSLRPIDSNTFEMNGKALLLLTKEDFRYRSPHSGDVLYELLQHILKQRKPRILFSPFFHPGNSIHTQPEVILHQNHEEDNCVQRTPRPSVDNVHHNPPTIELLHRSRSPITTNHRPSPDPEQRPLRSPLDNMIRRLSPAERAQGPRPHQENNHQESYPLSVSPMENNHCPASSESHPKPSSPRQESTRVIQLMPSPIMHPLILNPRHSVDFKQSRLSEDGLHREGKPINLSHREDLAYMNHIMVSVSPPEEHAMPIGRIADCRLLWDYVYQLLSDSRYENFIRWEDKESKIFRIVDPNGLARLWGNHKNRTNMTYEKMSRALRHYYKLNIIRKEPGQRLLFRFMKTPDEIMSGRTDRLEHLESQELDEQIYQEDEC
Method in brief: as §1

Sequence | binding signal (ERF) | binding signal (ETV3L) | binding signal (ETS2) | binding signal (SPDEF) | binding signal (ETV7) | binding signal (ELF5) | binding signal (ETV3) | binding signal (ETV6)
GATTAT | 1.06 fold enrichment (6-mer frequency, TF over GST control) | 1.11 fold enrichment (6-mer frequency, TF over GST control) | 1.04 fold enrichment (6-mer frequency, TF over GST control) | 1.1 fold enrichment (6-mer frequency, TF over GST control) | 1.18 fold enrichment (6-mer frequency, TF over GST control) | 1.04 fold enrichment (6-mer frequency, TF over GST control) | 1.04 fold enrichment (6-mer frequency, TF over GST control) | 1.12 fold enrichment (6-mer frequency, TF over GST control)
ACCCAT | 1.31 fold enrichment (6-mer frequency, TF over GST control) | 1.34 fold enrichment (6-mer frequency, TF over GST control) | 1.37 fold enrichment (6-mer frequency, TF over GST control) | 1.21 fold enrichment (6-mer frequency, TF over GST control) | 1.37 fold enrichment (6-mer frequency, TF over GST control) | 1.24 fold enrichment (6-mer frequency, TF over GST control) | 1.25 fold enrichment (6-mer frequency, TF over GST control) | 1.24 fold enrichment (6-mer frequency, TF over GST control)
ACGTCT | 1.12 fold enrichment (6-mer frequency, TF over GST control) | 1.29 fold enrichment (6-mer frequency, TF over GST control) | 1.26 fold enrichment (6-mer frequency, TF over GST control) | 1.12 fold enrichment (6-mer frequency, TF over GST control) | 1.29 fold enrichment (6-mer frequency, TF over GST control) | 1.09 fold enrichment (6-mer frequency, TF over GST control) | 1.17 fold enrichment (6-mer frequency, TF over GST control) | 1.19 fold enrichment (6-mer frequency, TF over GST control)
ATTTGC | 1.32 fold enrichment (6-mer frequency, TF over GST control) | 1.26 fold enrichment (6-mer frequency, TF over GST control) | 1.28 fold enrichment (6-mer frequency, TF over GST control) | 1.27 fold enrichment (6-mer frequency, TF over GST control) | 1.43 fold enrichment (6-mer frequency, TF over GST control) | 1.25 fold enrichment (6-mer frequency, TF over GST control) | 1.37 fold enrichment (6-mer frequency, TF over GST control) | 1.27 fold enrichment (6-mer frequency, TF over GST control)
TCTATC | 1.37 fold enrichment (6-mer frequency, TF over GST control) | 1.27 fold enrichment (6-mer frequency, TF over GST control) | 1.16 fold enrichment (6-mer frequency, TF over GST control) | 1.27 fold enrichment (6-mer frequency, TF over GST control) | 1.27 fold enrichment (6-mer frequency, TF over GST control) | 1.24 fold enrichment (6-mer frequency, TF over GST control) | 1.2 fold enrichment (6-mer frequency, TF over GST control) | 1.32 fold enrichment (6-mer frequency, TF over GST control)
ACTTCG | 1.52 fold enrichment (6-mer frequency, TF over GST control) | 1.27 fold enrichment (6-mer frequency, TF over GST control) | 1.36 fold enrichment (6-mer frequency, TF over GST control) | 1.3 fold enrichment (6-mer frequency, TF over GST control) | 1.26 fold enrichment (6-mer frequency, TF over GST control) | 1.32 fold enrichment (6-mer frequency, TF over GST control) | 1.42 fold enrichment (6-mer frequency, TF over GST control) | 1.36 fold enrichment (6-mer frequency, TF over GST control)
CTTTTG | 1.62 fold enrichment (6-mer frequency, TF over GST control) | 1.31 fold enrichment (6-mer frequency, TF over GST control) | 1.45 fold enrichment (6-mer frequency, TF over GST control) | 1.46 fold enrichment (6-mer frequency, TF over GST control) | 1.44 fold enrichment (6-mer frequency, TF over GST control) | 1.28 fold enrichment (6-mer frequency, TF over GST control) | 1.24 fold enrichment (6-mer frequency, TF over GST control) | 1.46 fold enrichment (6-mer frequency, TF over GST control)
TATGTA | 1.36 fold enrichment (6-mer frequency, TF over GST control) | 1.29 fold enrichment (6-mer frequency, TF over GST control) | 1.38 fold enrichment (6-mer frequency, TF over GST control) | 1.35 fold enrichment (6-mer frequency, TF over GST control) | 1.35 fold enrichment (6-mer frequency, TF over GST control) | 1.26 fold enrichment (6-mer frequency, TF over GST control) | 1.25 fold enrichment (6-mer frequency, TF over GST control) | 1.28 fold enrichment (6-mer frequency, TF over GST control)
